# From PubChem BioAssay (EPA / NIEHS)
# Records with an inconclusive call do not appear. Activity calls are given as the source filed them. How the source made its calls: active means hit-call score of the fitted dose curve at least 0.9, where 1 is the maximum; inconclusive means response in the unintended direction; inactive means score below 0.9.
# Biological target: bovine Estrogen Receptor (ER), ESR1 (gene 407238) (UniProt P49884)
# Test: NVS_NR_bER: NovaScreen (NVS) Nuclear Receptor Binding Assay for bovine Estrogen Receptor (ER) (AID 2283345);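 further: actives lower the bound radioligand count which means they displace the ER ligand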
# Method: NVS_NR_bER is a biochemical, single-readout assay that uses extracted gene-proteins from Bovine uterine membranes in a tissue-based cell-free assay. Measurements were taken 18 hours after chemical dosing in a 96-well plate.NVS_NR_bER is one of one assay component(s) measured or calculated from the NVS_NR_bER assay. It is designed to make measurements of radioligand binding, a form of binding reporter, as detected with scintillation counting signals by Lysate-based radiodetection technology.Data from the assay component NVS_NR_bER was analyzed into 1 assay endpoint. This assay endpoint, NVS_NR_bER, was analyzed in the positive analysis fitting direction relative to DMSO as the negative control and baseline of activity. Using a type of binding reporter, loss-of-signal activity can be used to understand changes in the binding as they relate to the gene ESR1. Furthermore, this assay endpoint can be referred to as a primary readout, because the performed assay has only produced 1 assay endpoint. To generalize the intended target to other relatable targets, this assay endpoint is annotated to the nuclear receptor intended target family, where the subfamily is steroidal.
# Binding assays used specific radioligands (tritiated, iodinated) with non-radioactive competitive displacement ligands in agonist or antagonist protocols (as indicated) and various reference compounds and inhibitors to titrate specific binding to receptors and transporters. Most enzyme assays (CYPs, kinases, phosphatases, proteases, HDACs) used recombinant protein and specific substrates (fluorescence mostly, some colorimetric and radioactive) and inhibitors, followed by a biochemical separation of substrate and product. All assays for the biochemical HTS were initially run in duplicate at a single concentration (10 uM for CYP450 assays and 25 uM for all others). […] Each assay was run with positive and negative controls, and concurrent controls on every plate. The follow-up (secondary) screen tested active chemical-pairs in concentration series, as well as a few additional assays not tested in the primary screen, some selected negative inactives, and several cases re-run in the concentration series for confirmatory purposes.
# bovine Estrogen Receptor (ER), ESR1 (gene 407238), sequence (P49884 whole entry, looked up): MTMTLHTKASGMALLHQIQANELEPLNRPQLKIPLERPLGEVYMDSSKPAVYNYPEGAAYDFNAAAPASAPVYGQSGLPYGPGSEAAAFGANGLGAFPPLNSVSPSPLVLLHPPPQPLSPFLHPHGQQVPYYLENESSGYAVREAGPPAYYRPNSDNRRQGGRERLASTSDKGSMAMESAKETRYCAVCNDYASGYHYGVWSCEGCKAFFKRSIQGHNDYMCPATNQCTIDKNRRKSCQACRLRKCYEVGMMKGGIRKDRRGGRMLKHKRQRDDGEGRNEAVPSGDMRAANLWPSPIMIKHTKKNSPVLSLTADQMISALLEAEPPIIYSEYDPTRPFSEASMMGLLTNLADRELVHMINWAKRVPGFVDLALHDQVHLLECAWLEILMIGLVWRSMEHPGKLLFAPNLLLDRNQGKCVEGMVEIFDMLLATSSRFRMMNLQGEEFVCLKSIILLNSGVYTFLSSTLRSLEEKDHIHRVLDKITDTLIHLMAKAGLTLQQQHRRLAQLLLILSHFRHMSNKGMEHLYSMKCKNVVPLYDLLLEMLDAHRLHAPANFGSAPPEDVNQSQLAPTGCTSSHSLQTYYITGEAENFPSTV
Compound,AC50,outcome
Clc1ccc(COC(Cn2ccnc2)c2ccc(Cl)cc2Cl)cc1 (centres undefined),0.7 µM (active),
COC(=O)c1sccc1S(=O)(=O)NC(=O)Nc1nc(C)nc(OC)n1,,inactive
C=CC(=O)OCCCCCC(C)C,,inactive
CCCCCCCCCCCCCCCC[n+]1ccccc1,,inactive
COP(=O)(OC)O/C(=C\Cl)c1cc(Cl)c(Cl)cc1Cl,,inactive
Clc1ccc(C2(Cn3cncn3)CC(Br)CO2)c(Cl)c1 (centres undefined),,inactive
COP(=S)(OC)Oc1ccc(Sc2ccc(OP(=S)(OC)OC)cc2)cc1,,inactive
O=C(OC1CCCCC1)c1ccccc1C(=O)OC1CCCCC1,,inactive
CCOP(=S)(OCC)SCSP(=S)(OCC)OCC,,inactive
CC(C)OC(=O)Nc1ccccc1,,inactive
ClCC(Cl)CCl,,inactive
C(=NC1CCCCC1)=NC1CCCCC1,,inactive
CCOC(=O)/C=C(C)/C=C/C[C@@H](C)CCCC(C)C,,inactive
O=C(Cc1ccccc1)c1ccccc1,,inactive
O=S(=O)(c1ccc(Cl)cc1)c1ccc(Cl)cc1,,inactive
C[C@H]1CCCC(=O)CCC/C=C/c2cc(O)cc(O)c2C(=O)O1,0.0119 µM (active),
C=C(C)C(=O)[O][Sn]([CH2]CCC)([CH2]CCC)[CH2]CCC,,inactive
C[C@]12CC[C@H](O)CC1=CC[C@@H]1[C@@H]2CC[C@]2(C)C(=O)CC[C@@H]12,3.16 µM (active),
ClC1=C(Cl)[C@]2(Cl)[C@H]3[C@H]([C@H]4C=C[C@H]3C4)[C@@]1(Cl)C2(Cl)Cl,,inactive
CCOP(=S)(OCC)Oc1nc(Cl)c(Cl)cc1Cl,,inactive
CC(C)(c1ccc(OCC2CO2)cc1)c1ccc(OCC2CO2)cc1 (centres undefined),,inactive
NC(=O)O,,inactive
NNC(=S)NN,,inactive
O=[N+]([O-])c1c(Cl)c(Cl)cc(Cl)c1Cl,,inactive
O=[N+]([O-])c1ccc2c3c(cccc13)CC2,,inactive
Nc1ccc(-c2ccc(N)c(Cl)c2)cc1Cl,,inactive
CCC[CH2][Sn]([CH2]CCC)([CH2]CCC)[O]C(=O)c1ccccc1,,inactive
COP(=S)(OC)Oc1cc(Cl)c(Br)cc1Cl,,inactive
CC(C)(c1ccccc1)c1ccc(O)c(C(C)(C)c2ccccc2)c1,,inactive
